Screens from PubChem.
Shown are actives, neighbours in structure and some others; about 21% of the full set was active somewhere.
Pf growth 48h: P. falciparum growth inhibition at 48 hours (one generation); P. falciparum luciferase growth in erythrocytes, 48 h; Potency, µM (highest dose often 28.7 µM), inactives show at the top dose activity change, negative = inhibition, hits mostly inhibitors; 310,000 tested, 5.9% active; note: potency is the fitted concentration of half-maximal effect; % is set by controls: 0 for no effect and ±100 for the full control effect
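Luciferase-expressing P. falciparum in infected erythrocytes (2% hematocrit, 0.1% parasitemia final) in RPMI 1640/0.5% Albumax were exposed to compound for 48 hours at 37 C, 5% CO2; growth read as luminescence.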
Pf growth 96h: P. falciparum growth inhibition at 96 hour, primary screen for plastid delayed-death inhibitors; P. falciparum luciferase reporter growth, 96 h; Potency, µM (top dose mostly 28.7 µM), for inactives: at the highest dose activity change, negative = inhibition, most hits filed as inhibitors; 320,000 tested, 6.9% active; note: potency is the fitted concentration of half-maximal effect; % is set by controls: 0 for no effect and ±100 for the full control effect
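P. falciparum expressing integrated firefly luciferase, in erythrocytes at 2% hematocrit, 0.05% parasitemia, incubated with compounds 96 h at 37 C, 5% CO2. Growth inhibition read as loss of luminescence; two-generation exposure targets delayed-death apicoplast inhibitors.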
Cycloheximide cs: counter-screen for Shiga toxin inhibitors: cycloheximide protein synthesis inhibition | max response, % | cell reporter, cycloheximide protein synthesis inhibition counterscreen | 300,000 tested, 12% active | AID 2314; in the data active = max response mostly above about 13%, no sharp cut-off; inactive = mostly below about 14%; note: read at 38.3 µM for the half of the compounds with a filed dose; 0% is about no effect
HCV inh: blocks hepatitis C virus; Huh7.5.1 HCVcc-Cre infection, luciferase reporter, 44 h; Potency, µM (titrated, usually from 41.8 µM), without a hit: top-dose activity change, negative = inhibition, usual class: inhibitors; 340,000 tested, 3.4% active; AID 651820; note: potency is the fitted concentration of half-maximal effect; % is set by controls: 0 for no effect and ±100 for the full control effect
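Whole-lifecycle infectious HCVcc-Cre system; cells 1,000/well, compound then virus (~0.5 moi) added 4 h after plating, 44 h culture. Luciferase read 15 sec following 15 min substrate incubation, room temp.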
HCMV inh: human cytomegalovirus inhibition. activity change, negative = inhibition, % at 57.5 µM. HFF cells, HCMV-luciferase reporter, 72 h; active compounds read low. 410,000 tested, 4.5% active. AID 1259415; in the data active = activity change below about -60%; inconclusive = no clear call, values can overlap the other calls; inactive = above about -39%; note: % is set by controls: 0 for no effect and ±100 for the full control effect
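Two compound doses tested in HFFs infected with HCMV-luciferase, MOI 1 PFU/cell, 72 h at 37C. Lysate luminescence read with OneGlo; data normalized against buffer-only and 10uM Salinomycin inhibitor controls.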
Shiga inhibitor: inhibitors of Shiga toxin in Vero cells; inhibition, % at 38.7 µM; Vero cells, Shiga toxin protein synthesis inhibition reporter; AID 2315; 290,000 tested, 9.2% active; in the data active = inhibition mostly above about 28%, no sharp cut-off; inactive = mostly below about 43%; note: 0% is about no effect
Active calls of the source: *; i = inactive; ? = inconclusive; . = not tested or not shown; [ ] = remark or other dose. Unless noted, calls come from the whole dose curve; as a rule, active = well fitted inhibition curve with a large enough effect; inconclusive = small, poorly fitted or top-dose-only effect, or another doubt; inactive = no such curve, though single readings can be large or run the other way.

SMILES	Pf growth 48h	Pf growth 96h	Cycloheximide cs	HCV inh	HCMV inh	Shiga inhibitor
Cc1ccc(N(C)S(=O)(=O)c2cccc(C(=O)N(C)Cc3cnn(-c4ccccc4)c3)c2)cc1	?	?	.	?	-67*	.
Cc1ccc(NC(CC(=O)c2ccccc2)C(=O)O)cc1Cl (configuration not stated)	392%	i	41*	-4%	52	71*
O=C(/C=C\Nc1ccc2c(c1)OCO2)c1ccccn1	67%	?	-4	14%	-81*	-22
Cc1ccc(C(=O)NCCCc2ccccc2)c(C)c1	95%	183%	42*	5%	12	60*
CCOc1ccc(CCNC(=O)c2cn(CC)c3ccc(S(=O)(=O)N4CCCCCC4)cc3c2=O)cc1OCC	.	.	.	.	-34	.
COc1ccccc1Cn1c(=O)c2ccccc2n2c(SCc3csc(C)n3)nnc12	?	5.2µM*	10	-14%	-8	20
COc1ccc2c(c1)c(CC(=O)Nc1c(C)cccc1C)c(C)n2C(=O)c1ccc(Cl)cc1	.	.	.	.	-17	.
Cc1ccc(S(=O)(=O)N2CCC(C(=O)OCC(=O)N(C)CC(=O)Nc3ccc(F)cc3)CC2)cc1C	48%	7%	.	?	-13	.
COc1ccc(-c2c(-c3cc(OC)cc(OC)c3)n(C)c3ccc(Br)cc23)cc1	0%	35%	.	-2%	-23	.
CCOC(=O)C1(Cc2ccccc2C)CCCN(C(=O)CCc2cccnc2)C1 (configuration not stated)	?	0%	32*	?	-37	33*
O=C(CC(Nc1ccccc1)c1ccc(F)cc1)c1ccccc1 (configuration not stated)	10%	2.6µM*	73*	1%	-15	56*
COc1ccc2ccc3c(c2c1)N=CC1(O3)N(C)c2ccccc2C1(C)C (configuration not stated)	-9%	?	10	-6%	.	34*
CC(C)(C)OC(=O)NCCCCCNC(=O)c1nc[nH]c1C(=O)NCc1ccc(CNC(=O)OC(C)(C)C)cc1	.	.	.	8.9µM*	-95*	.
CCn1c(=NC(=O)CCS(=O)(=O)c2ccccc2)sc2cccc(OC)c21	-20%	?	8	.	-74*	-10
Cc1ccc(NC(=O)CSc2nnc(CNC(=O)c3ccco3)o2)cc1	46%	-2%	12	16%	-15	-8
O=C(CCC(=O)N(CC(=O)NC1CCCCC1)CC1CCCO1)Nc1nccs1 (configuration not stated)	-4%	2%	-2	11%	?	-5
COC(=O)c1ccc(COc2ccc(/C=N/Nc3nc(C)cc(=O)[nH]3)cc2)cc1	?	-76%	9	-16%	-5	45*
CC1CCN(C(=O)c2[nH]cnc2C(=O)Nc2nccs2)CC1	18%	31%	.	-9%[8.37 µM]	4	.
COc1ccc(C(=O)NCCS(=O)(=O)N2CCCCCC2)cc1	-1%	4%	.	0%[8.37 µM]	-9	.
O=C(O)c1cccc(NC(=O)c2ccccc2)c1	.	.	.	10%	15	.
COc1cc(OC)cc(C(=O)N2CCN(Cc3ccccc3C(F)(F)F)CC2)c1	6%	?	-7	-28%	33	-21
COCCCNC(=O)C[C@@H]1C[C@@]2(C(=O)OC)CCCCC=C2N(CCC2=CCCCC2)C1=O	.	.	.	.	-10	.
COc1ccc(CNc2nc3c(c(=O)n(C)c(=O)n3C)n2Cc2ccccc2Cl)cc1	.	.	.	.	3	.
Cc1nn(C)c(C)c1/C=N/NC(=O)C(C)(C)Oc1ccc(Cl)cc1	1%	.	-3	15%	-25	-5
Cc1nc2ccccc2n1-c1nc(-c2ccco2)cc(C(F)(F)F)n1	1%	.	-5	3.2µM*	-104*	12
SMILES	Pf growth 48h	Pf growth 96h	Cycloheximide cs	HCV inh	HCMV inh	Shiga inhibitor
CCCc1c(NC(=O)Nc2ccc(F)cc2)cnn1-c1ccccc1	?	?	23*	-19%	-67*	45*
Cc1nc2cc(-c3ccccc3)nn2c(N)c1-c1ccccc1	171%	399%	.	-11%	?	.
COc1cccc(NC(=O)CSc2nc3c(sc4ccccc43)c(=O)n2CCCN2CCCC2)c1	10µM*	20%	16*	?	-102*	39*
COc1cccc(OC)c1C(=O)N1CCOCC1	-8%	15µM*	-2	-8%	-5	11
CCN(CC)S(=O)(=O)c1ccc(N2CCCCC2)c(NC(=O)/C=C/c2cc(OC)c(OC)c(OC)c2)c1	?	10µM*	-1	?	-2	-4
CN1CCN(CCCNC(=O)CCC(=O)N2CCOc3ccccc32)CC1	8%	1%	0	18%	-4	-4
CCCCCn1c(=O)[nH]c2cc(C(=O)NC(C)CC)ccc2c1=O (configuration not stated)	.	.	.	.	-2	.
CCCCc1cc(=O)oc2cc(OC(C)C(=O)NCCN3CCOCC3)ccc12 (configuration not stated)	.	.	.	.	-14	.
CCOC(=O)c1c(C)nc2ccccc2c1-c1ccccc1	3%	-19%	-4	-21%	-24	-11
CC(=O)c1ccc(Nc2c3c(nc4ccccc24)CCCC3)cc1	?	-25%	1	?	-14	-10
CCn1cc(C(=O)O)c(=O)c2cc(F)c(N3CCNCC3)cc21	?	1.6µM*	3	2%[8.37 µM]	.	-9
CCOc1c2ccc(C(=O)NCC34CC5CC(CC(C5)C3)C4)cc2nn1CC	-33%	?	2	-13%	5	-4
S=C(NCCCN1CCOCC1)N1CCN(c2nc(-c3ccccc3)cs2)CC1	?	63%	2	?	?	10
Cc1ccc(NC(=O)CSc2nc3ccccc3nc2Cc2ccccc2F)cc1F	.	.	.	.	-3	.
COc1ccc(CCNC(=O)CN(Cc2ccc(Cl)cc2)S(C)(=O)=O)cc1	15%	-14%	-2	-5%	-7	-5
O=C(Nc1ccc2c(c1)CCC2)c1cccc(F)c1	175%	265%	75*	-17%	62	113*
COc1ccc(S(=O)(=O)N2CCOCC2)cc1NC(=O)CN(C)Cc1c(F)cccc1Cl	7.4µM*	?	-1	?	?	4
Cc1ccc(NC(=O)CCOc2ccccc2)cc1	85%	-13%	54*	-7%	20	62*
CCOc1ccccc1-n1c(O)c(C=Nc2ccc(N(CC)CC)cc2)c(=O)[nH]c1=O	?	?	1	-18%	-87*	-20
CC(C)(C)c1ccc(NC(=O)Nc2ccc3ccccc3n2)cc1	-11%	?	-2	6%	72	-11
O=C(Oc1ccccc1)c1ccc(NC(=O)c2ccco2)cc1	?	17%	53*	1%	-37	100*
Cc1ccc(C)c(Oc2coc3cc(OCC(=O)Nc4ccccc4C(C)C)ccc3c2=O)c1	13µM*	7.4µM*	-3	?	.	-8
O=C(NNC(=S)NC1CCCCC1)c1ccccc1Br	13µM*	?	9	5%	-24	2
C[C@@H]1CN[C@@H](CCO)/C1=C\c1ccccc1	.	.	.	-16%	-12	.
O=C(Cc1ccc([N+](=O)[O-])cc1)Nc1nccs1	0%	-20%	5	-6%	-2	-2
COC(=O)[C@]12C[C@H](CC(=O)NCC3CCCCC3)C(=O)N(CCC3=CCCCC3)C1=C[C@H](C(C)(C)C)O[C@@H]2C	.	.	.	.	1	.
